Test results: PubChem BioAssay (EPA / NIEHS)
Records with an inconclusive call do not appear. Calls of active or inactive are those of the source. The calls were made as follows: active = hit-call score of the fitted dose curve at least 0.9, where 1 is the maximum; inconclusive = response in the unintended direction; inactive = score below 0.9.

Assay: ATG_XTT_Cytotoxicity: Cytotoxicity Assessment in the Attagene TRANS-FACTORIAL HepG2 Assay (AID 2283584);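 as to AC50: cells exposed to compound for 24 h before reading; active means loss of viability signal versus DMSO baseline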
Procedure: ATG_XTT_Cytotoxicity is a cell-based, single-readout assay that uses HepG2, a human liver cell line, with measurements taken at 24 hours after chemical dosing in a 24-well plate.ATG_XTT_Cytotoxicity is one of one assay component(s) measured or calculated from the ATG_XTT_Cytotoxicity assay. It is designed to make measurements of cell number, a form of viability reporter, as detected with […] signals by XTT cytotoxicity assay technology.Data from the assay component ATG_XTT_Cytotoxicity was analyzed into 1 assay endpoint. This assay endpoint, ATG_XTT_Cytotoxicity, was analyzed in the positive analysis fitting direction relative to DMSO as the negative control and baseline of activity. Using a type of viability reporter, loss-of-signal activity can be used to understand changes in the viability. Furthermore, this assay endpoint can be referred to as a primary readout, because the performed assay has only produced 1 assay endpoint. To generalize the intended target to other relatable targets, this assay endpoint is annotated to the cell cycle intended target family, where the subfamily is cytotoxicity.
Human liver HepG2 cells are transiently transfected with multiple reporter transcription units (MRTUs) in 6-well plates using FuGene 6 reagent (Roche; 3 ml FuGene/1 mg DNA). The MRTU constructs are regulated by a cis-regulating element (promoter). […] A major difference between the CIS and TRANS system is that in CIS activities of endogenous TFs are measured, whereas the TRANS assay evaluates changes in activities of exogenous, chimeric NR-Gal4 proteins. […] At the end of 24 hour incubation, total RNA was isolated using TriZol reagent (Invitrogen). The isolated RNA is then reverse-transcribed using oligo(dT) primer and Mo-MLV reverse transcriptase (Invitrogen) with DNAse I (Ambion) treatment for 30 min. The one-tenth of the produced cDNA was amplified by PCR using Taq DNA polymerase (Invitrogen) and two reporter sequence-specific primers. The PCR products were fluorescently labeled by primer extension with 6-arboxyfluorescein (6-FAM) 5'-labeled reporter sequence-specific primer (2 min at 95 C, 20 s at 68 C and 10 min at 72 C) and these products were digested with 5U of HpaI (New England Biolabs) for 2h at 37 C. The fragments were purified using Qiaquick PCR columns (Qiagen), analyzed on an ABI 3130xL genetic analyzer (Applied Biosystems) with peak positions identified by using a set of X-rhodamine (ROX)-labeled MapMarker1000 molecular weight standards (BioVentures). The raw capillary electrophoresis data was processed using Attagraph software (Attagene).

Row | Compound | outcome | AC50
1 | c1cc(N(CC2CO2)CC2CO2)ccc1Cc1ccc(N(CC2CO2)CC2CO2)cc1 (stereo not given) | inactive | –
2 | CCCCCCC1CCC(=O)O1 (stereo not given) | inactive | –
3 | COc1ccccc1OCC(O)CO (stereo not given) | inactive | –
4 | CCCCCC[C@@H](O)C/C=C\CCCCCCCC(=O)O | inactive | –
5 | CNC[C@H](O)[C@@H](O)[C@H](O)[C@H](O)CO | inactive | –
6 | C=C(C)C(=O)OCCCCCC | inactive | –
7 | NCc1ccccc1 | inactive | –
8 | COc1cccc(OC)c1C(=O)O | inactive | –
9 | O=C(CC(C(=O)OC1CCCCC1)S(=O)(=O)O)OC1CCCCC1 (stereo not given) | inactive | –
10 | O=C(C(=O)c1ccccc1)c1ccccc1 | inactive | –
11 | C=C1CC[C@H]2C[C@@H]1C2(C)C | inactive | –
12 | CCCC[N+]1(C)CCCC1 | inactive | –
13 | CC(=O)CCc1ccccc1 | inactive | –
14 | C1=CCC=C1 | inactive | –
15 | CC(C)CC(=O)O | inactive | –
16 | CCCCCC1CCCC(=O)O1 (stereo not given) | inactive | –
17 | Cc1cc(-n2nc3ccc(Cl)cc3n2)c(O)c(C(C)(C)C)c1 | inactive | –
18 | CCCCCCCC#N | inactive | –
19 | COC(=O)/C=C\C(=O)OC | inactive | –
20 | NC(=O)c1ccc(N)cc1 | inactive | –

Row | Compound | outcome | AC50
21 | CC/C=C\CC1=C(C)CCC1=O | inactive | –
22 | CN(C)Cc1cc(C(C)(C)C)c(O)c(C(C)(C)C)c1 | inactive | –
23 | O=C(O)/C=C\C(=O)O | inactive | –
24 | CNC(=C[N+](=O)[O-])NCCSCc1csc(CN(C)C)n1 | inactive | –
25 | c1cc[c]([Bi]([c]2ccccc2)[c]2ccccc2)cc1 | inactive | –
26 | CC(C)CC(=O)CC(C)C | inactive | –
27 | CN(C)CCC(c1ccc(Cl)cc1)c1ccccn1 (stereo not given) | inactive | –
28 | C=CCOCC(CC)(CO)COCC=C | inactive | –
29 | OCCc1ccccn1 | inactive | –
30 | CN(C)CCCN1c2ccccc2CCc2ccc(Cl)cc21 | – | 25.7 µM (active)
31 | CC(=O)OC(C)(C)Cc1ccccc1 | inactive | –
32 | CCc1cc(C(N)=S)ccn1 | inactive | –
33 | CCCCCCOC(=O)CCCCCCCC(=O)OCCCCCC | inactive | –
34 | CCOc1ccc2c(c1)C(C)CC(C)(C)N2 (stereo not given) | inactive | –
35 | CC(=O)Nc1c(I)c(NC(C)=O)c(I)c(C(=O)O)c1I | inactive | –
36 | c1ccc(CNc2ncnc3nc[nH]c23)cc1 | inactive | –
37 | CCCCNC(N)=O | inactive | –
38 | C[C@H]1C[C@H]2[C@@H]3CCC4=CC(=O)C=C[C@]4(C)[C@@]3(F)[C@@H](O)C[C@]2(C)[C@@]1(O)C(=O)CO | inactive | –
39 | O=C1NC(=O)[C@@H]2CC=CC[C@H]12 | inactive | –
40 | CC(O)(P(=O)(O)O)P(=O)(O)O | inactive | –
